In PubChem BioAssay (EPA / NIEHS):
“And” between values parts separate entries of the source, which are not always exact repeats. Equal values may be shown once. A structure can be active in one record and inactive in another. The source made the active and inactive calls. Rule for the calls: active = hit-call score of the fitted dose curve at least 0.9, where 1 is the maximum; inactive = score below 0.9.

Test: ATG_CMV_CIS: Attagene CIS-FACTORIAL HepG2 Assay for human CMV (Internal Marker) (AID 2282928);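 note: endpoint acts as a background internal control marker rather than a target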
Settings: HepG2 CMV promoter reporter, transcription factor profiling; actives raise or lower the signal
How it was run: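 Bidirectional fits against DMSO are applied to reporter mRNA, read by RT-PCR with capillary electrophoresis, from HepG2 cells exposed 24 h. The endpoint serves as an internal CMV background marker within the cis-factorial reporter panel.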

Structure (SMILES)	outcome	AC50
CC(C)CCCCCCOC(=O)CCCCC(=O)OCCCCCCC(C)C	inactive	
NC(=O)N1C(=O)C(C(=O)c2cc(Cl)cs2)c2cc(F)c(Cl)cc21 (stereo not drawn)	inactive	
CC#C[C@]1(O)CC[C@H]2[C@@H]3CCC4=CC(=O)CCC4=C3[C@@H](c3ccc(N(C)C)cc3)C[C@@]21C	inactive	56.9 µM (active)
CCCCCCC(=O)O	inactive	
O=C1OC2(c3ccccc31)c1cc(Br)c(O)c(Br)c1Oc1c2cc(Br)c(O)c1Br	inactive	93 µM (active)
CC[C@H](c1ccc(O)cc1)[C@@H](CC)c1ccc(O)cc1		12.5 µM (active) and 11.1 µM (active) and 7.79 µM (active)
CCCOc1sc(C(=O)N2CCC(c3cc(CN)ccc3F)CC2)c(C)c1Br	inactive	
CC(O)CO (stereo not drawn)	inactive	
O=C(O)c1ccccc1C(c1ccc(O)cc1)c1ccc(O)cc1	inactive	
NCC(F)(F)C(F)(F)C(F)(F)C(F)(F)C(F)(F)C(F)(F)C(F)(F)F	inactive	
Oc1cccc(O)c1	inactive	
CC(C)(C)c1cc(C(C)(C)C)c(O)c(C(C)(C)C)c1	inactive	74.9 µM (active)
CCCCC(CC)COC(=O)CCCCC(=O)OCc1ccccc1 (stereo not drawn)	inactive	
CN1CCC[C@H]1c1cccnc1	inactive	
CCCCCCCCCCCCc1ccccc1S(=O)(=O)O	inactive	
COCC(C)O (stereo not drawn)	inactive	
CC(C)(C)c1cccc(C(C)(C)C)c1O		100 µM (active)
Cc1cc(C)c(O)c(C)c1		100 µM (active)

Structure (SMILES)	outcome	AC50
CC(C)(C)c1ccc(O)c(C(C)(C)C)c1	inactive	
Oc1cc2ccccc2c2ccccc12	inactive	
N#C[C@@H]1CC(F)(F)CN1C(=O)CNC1CC2CCC(C1)N2c1ncccn1 (stereo partly drawn)	inactive	
O=C(OCCOCCOC(=O)c1ccccc1)c1ccccc1	inactive	
CC(O)C(=O)O (stereo not drawn)	inactive	
COc1ccc([N+](=O)[O-])cc1N	inactive	
Cc1ccc(S(=O)(=O)O)c(C)c1	inactive	
NC(=O)N(O)[C@@H]1C=C[C@H](Oc2cccc(Oc3ccc(F)cc3)c2)C1		7.56 µM (active)
CCC(C)(C)C1CCC(O)CC1 (stereo not drawn)	inactive	
FC(F)(I)C(F)(F)C(F)(F)C(F)(F)C(F)(F)C(F)(F)I		9.48 µM (active)
c1ccc2c(c1)ccc1ccccc12	inactive	
CCOC(=O)CC(O)(CC(=O)OCC)C(=O)OCC	inactive	
CCCCCCCCCCCCCC[N+](C)(C)C	inactive	15.2 µM (active)
Nc1cccc2c(N)cccc12	inactive	
C[C@@H]1C[C@H]2[C@@H]3CCC4=CC(=O)C=C[C@]4(C)[C@@]3(F)[C@@H](O)C[C@]2(C)[C@@]1(O)C(=O)COP(=O)(O)O	inactive	
CCCCCCCCOC(=O)CCCCCCCCC(=O)OCCCCCCCC	inactive	
CC(C)(C)CC(C)(C)c1ccc(O)c(-n2nc3ccccc3n2)c1		61.4 µM (active)

Test: ATG_DR4_LXR_CIS: Attagene CIS-FACTORIAL HepG2 Assay for human Liver X Receptor (LXR), DR4 submotif (AID 2282929)
Settings: HepG2 Attagene DR4 cis-reporter, mRNA transcription; actives raise or lower the signal
How it was run: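 HepG2, transient MRTU transfection, cis-element (DR4) promoter; 24 h compound exposure; total RNA → oligo(dT) RT → PCR → 6-FAM primer extension → HpaI cut → CE. Gain/loss vs DMSO, bidirectional fit.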

Structure (SMILES)	outcome	AC50
CC(C)CCCCCCOC(=O)CCCCC(=O)OCCCCCCC(C)C	inactive	
NC(=O)N1C(=O)C(C(=O)c2cc(Cl)cs2)c2cc(F)c(Cl)cc21 (stereo not drawn)	inactive	
CC#C[C@]1(O)CC[C@H]2[C@@H]3CCC4=CC(=O)CCC4=C3[C@@H](c3ccc(N(C)C)cc3)C[C@@]21C		10.4 µM (active) [middle of 4 runs]
CCCCCCC(=O)O	inactive	
O=C1OC2(c3ccccc31)c1cc(Br)c(O)c(Br)c1Oc1c2cc(Br)c(O)c1Br	inactive	
CC[C@H](c1ccc(O)cc1)[C@@H](CC)c1ccc(O)cc1	inactive	11.1 µM (active) and 11 µM (active)
CCCOc1sc(C(=O)N2CCC(c3cc(CN)ccc3F)CC2)c(C)c1Br	inactive	
CC(O)CO (stereo not drawn)	inactive	
O=C(O)c1ccccc1C(c1ccc(O)cc1)c1ccc(O)cc1	inactive	
NCC(F)(F)C(F)(F)C(F)(F)C(F)(F)C(F)(F)C(F)(F)C(F)(F)F	inactive	
Oc1cccc(O)c1	inactive	
CC(C)(C)c1cc(C(C)(C)C)c(O)c(C(C)(C)C)c1	inactive	
CCCCC(CC)COC(=O)CCCCC(=O)OCc1ccccc1 (stereo not drawn)	inactive	
CN1CCC[C@H]1c1cccnc1	inactive	
OC1CCC(C2CCCCC2)CC1 (stereo not drawn)		158 µM (active) [middle of 4 runs]
CCCCCCCCCCCCc1ccccc1S(=O)(=O)O	inactive	
COCC(C)O (stereo not drawn)	inactive	
CC(C)(C)c1cccc(C(C)(C)C)c1O	inactive	

Structure (SMILES)	outcome	AC50
Cc1cc(C)c(O)c(C)c1	inactive	
CC(C)(C)c1ccc(O)c(C(C)(C)C)c1	inactive	
Oc1cc2ccccc2c2ccccc12	inactive	
N#C[C@@H]1CC(F)(F)CN1C(=O)CNC1CC2CCC(C1)N2c1ncccn1 (stereo partly drawn)	inactive	
O=C(OCCOCCOC(=O)c1ccccc1)c1ccccc1	inactive	
CC(O)C(=O)O (stereo not drawn)	inactive	
COc1ccc([N+](=O)[O-])cc1N	inactive	
Cc1ccc(S(=O)(=O)O)c(C)c1	inactive	
NC(=O)N(O)[C@@H]1C=C[C@H](Oc2cccc(Oc3ccc(F)cc3)c2)C1	inactive	
CCC(C)(C)C1CCC(O)CC1 (stereo not drawn)	inactive	172 µM (active)
FC(F)(I)C(F)(F)C(F)(F)C(F)(F)C(F)(F)C(F)(F)I	inactive	
c1ccc2c(c1)ccc1ccccc12	inactive	
CCOC(=O)CC(O)(CC(=O)OCC)C(=O)OCC	inactive	
CCCCCCCCCCCCCC[N+](C)(C)C	inactive	16.6 µM (active)
Nc1cccc2c(N)cccc12	inactive	
C[C@@H]1C[C@H]2[C@@H]3CCC4=CC(=O)C=C[C@]4(C)[C@@]3(F)[C@@H](O)C[C@]2(C)[C@@]1(O)C(=O)COP(=O)(O)O	inactive	
CCCCCCCCOC(=O)CCCCCCCCC(=O)OCCCCCCCC	inactive	
CC(C)(C)CC(C)(C)c1ccc(O)c(-n2nc3ccccc3n2)c1	inactive	
